Experimental data from PubChem BioAssay (NCATS).
Inconclusive results are not listed. A number with no mark means an inactive call. Calls of active or inactive are those of the source. Calls come from the whole dose curve; as a rule, active = well fitted inhibition curve with a large enough effect in the repeat runs; inconclusive = weak or mixed curves; inactive = no such curve, though single readings can be large or run the other way.

Biological target: Cytochrome P450 2C9 (Homo sapiens) (UniProt P11712)
Assay: Cytochrome P450 family 2 subfamily C member 9 (CYP2C9) small molecule antagonists: luciferase biochemical (cell-free) qHTS assay (AID 1645842); note: nearly all actives have a fitted effect of over 55% in size
Conditions: P450-Glo CYP2C9 enzyme assay, luciferin luminescence; series mostly up to 57.4 µM; activity change, negative = inhibition: at the top concentration
Description: National Center for Advancing Translational Sciences [NCATS] Assay Overview: Cytochrome P450 (CYP) enzymes are membrane-bound hemeproteins that play a key role in metabolism of drugs and xenobiotics. Assaying the effect of chemicals on CYP isozymes is useful to minimize the adverse drug reactions and toxicities in drug development process. Chemical compounds were tested for their effect on CYP enzyme activities by using P450-Glo (TM) screening systems (Promega Corporation, Madison, WI). These systems provide a luminescent method containing proluciferin substrates and are converted to luciferin products by CYP isozymes. The luciferin products formed are detected with a luciferin detection reagent, and the amount of light produced is proportional to CYP activity. P450-Glo (TM) CYP2C9 screening system (Catalog. No. V9790) was used to detect the compounds that interfere in CYP2C9 activity.
Assay Protocol Summary: Two ul of enzyme-substrate mix supplemented with 0.4% Bovine Serum Albumin was dispensed into medium binding white/solid 1536-well plates (Greiner Bio-One North America Inc., Monroe, NC) using a Flying Reagent Dispenser (FRD, Aurora Discovery, San Diego, CA). […] The assay plates were incubated at room temperature for 10 min. Then 2 ul of NADPH regeneration solution was added to each well of the assay plates using an FRD and incubated at 37C for 1 h. The reaction was stopped by adding 4 ul of detection reagent using an FRD and after 20 min incubation at room temperature, the luminescence signal was measured using a ViewLux plate reader (Perkin Elmer, Shelton, CT). Data were expressed as relative luminescence units.
% is set by controls: 0 for no effect and ±100 for the full control effect; potency is the fitted concentration of half-maximal effect.

Sequence of Cytochrome P450 2C9 (Homo sapiens) (P11712 whole entry, looked up): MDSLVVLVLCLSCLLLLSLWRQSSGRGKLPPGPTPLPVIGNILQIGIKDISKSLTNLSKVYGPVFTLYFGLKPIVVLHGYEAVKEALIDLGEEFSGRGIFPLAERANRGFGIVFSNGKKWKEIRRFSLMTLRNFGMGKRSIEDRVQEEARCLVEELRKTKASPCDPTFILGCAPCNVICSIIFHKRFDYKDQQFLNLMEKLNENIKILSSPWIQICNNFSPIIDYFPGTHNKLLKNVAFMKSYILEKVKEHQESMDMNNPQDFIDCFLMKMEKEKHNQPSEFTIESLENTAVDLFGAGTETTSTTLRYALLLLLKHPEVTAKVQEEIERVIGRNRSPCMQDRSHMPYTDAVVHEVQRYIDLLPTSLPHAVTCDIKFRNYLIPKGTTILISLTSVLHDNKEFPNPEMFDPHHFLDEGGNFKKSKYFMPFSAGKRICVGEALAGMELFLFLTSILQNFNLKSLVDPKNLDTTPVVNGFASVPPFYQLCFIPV

| Structure (SMILES) | activity change, negative = inhibition | Potency |
| --- | --- | --- |
| CN1CCN(CC(=O)N2c3ccccc3C(=O)Nc3cccnc32)CC1 | 3.44% [at 4.83 µM] |  |
| c1cnc(N2CCN(Cc3ccc4c(c3)OCO4)CC2)nc1 |  | 11 µM (active) |
| NC(=O)c1ncn([C@@H]2O[C@H](CO)[C@@H](O)[C@H]2O)c1O | 1.87% |  |
| CC(C)(C)NCC(O)c1cc(O)cc(O)c1 (stereo not given) | 0.91% |  |
| FC(F)(F)c1ccccc1-n1ccnc1 |  | 13.8 µM (active) |
| CC(=O)[C@]1(O)Cc2c(O)c3c(c(O)c2[C@@H](O[C@H]2C[C@H](N)[C@H](O)[C@H](C)O2)C1)C(=O)c1ccccc1C3=O | -22.3% |  |
| CN/C(=C\[N+](=O)[O-])NCCSCc1ccc(CN(C)C)o1 | -20.2% |  |
| Cc1nnc(SCC2=C(C(=O)O)N3C(=O)[C@@H](NC(=O)Cn4cnnn4)[C@H]3SC2)s1 | -4.02% |  |
| C[C@]12CCC(=O)C=C1CC[C@@H]1[C@@H]2CC[C@@]2(C)[C@H]1CC[C@]2(O)C(=O)CO | -9.11% |  |
| O=C(O)CP(=O)(O)O | 4.58% |  |
| CN(C)C(=O)Oc1cccc([N+](C)(C)C)c1 | 7.48% |  |
| Cc1scc2c1N(C(=O)CN1CCN(C)CC1)c1ccccc1NC2=O | 9.6% |  |
| COc1cc(Cc2cnc(N)nc2N)cc(OC)c1OC | 2.79% |  |
| N[C@@H](COP(=O)(O)O)C(=O)O | 3.46% [at 23.9 µM] |  |
| NC(N)=N/N=C/c1c(Cl)cccc1Cl | -0.771% |  |
| CN(C)C/C=C(/c1ccc(Br)cc1)c1cccnc1 | 8.97% |  |
| CCCCNc1c(C(=O)OCC)c(C)nc2c1cnn2CC |  | 17.4 µM (active) |
| C#CCN(C)CCCOc1ccc(Cl)cc1Cl |  | 30.9 µM (active) |
| O=C(CCCN1CCC(O)(c2cccc(C(F)(F)F)c2)CC1)c1ccc(F)cc1 |  | inactive |
| COc1ccc(CN(CCN(C)C)c2ccccn2)cc1 |  | inactive |

| Structure (SMILES) | activity change, negative = inhibition | Potency |
| --- | --- | --- |
| CN(C)CCOC(=O)COc1ccc(Cl)cc1 | 7.23% |  |
| Nc1c2c(nc3ccccc13)CCCC2O (stereo not given) | 9.69% |  |
| CN(C)CC[C@@H](c1ccc(Br)cc1)c1ccccn1 | 6.89% |  |
| COCCCC/C(=N\OCCN)c1ccc(C(F)(F)F)cc1 |  | 11 µM (active) |
| Nc1ncn([C@@H]2O[C@H](CO)[C@@H](O)[C@H]2O)c(=O)n1 | 11.8% |  |
| CC(C)NNC(=O)c1ccncc1 | -20.9% |  |
| Cc1cccc(C)c1NC(=O)C(C)N (stereo not given) | 7.46% |  |
| CN=C(NC#N)NCCSCc1nc[nH]c1C |  | 13.8 µM (active) |
| CCOC(=O)C1=C(C)NC(C)=C(C(=O)OC)C1c1cccc([N+](=O)[O-])c1 (stereo not given) |  | 0.436 µM (active) |
| CCN1CCC[C@H]1CNC(=O)c1c(O)c(Cl)cc(Cl)c1OC | 1.52% |  |
| CCOC(=O)c1cnc2c(cnn2CC)c1NN=C(C)C |  | 13.8 µM (active) |
| Brc1c(NC2=NCCN2)ccc2nccnc12 | -1.05% |  |
| COc1ccc([C@@H]2Sc3ccccc3N(CCN(C)C)C(=O)[C@@H]2OC(C)=O)cc1 |  | inactive |
| CC[N+](C)(C)c1cccc(O)c1 | 3.27% |  |
| C[N+](C)(C)CCOC(=O)CCC(=O)OCC[N+](C)(C)C | 11% |  |
| C[C@]12CCC(=O)C=C1CC[C@@H]1[C@@H]2C(=O)C[C@@]2(C)[C@H]1CC[C@]2(O)C(=O)CO | 3.05% |  |
| CC(N=C(NC#N)Nc1ccncc1)C(C)(C)C (stereo not given) |  | 3.89 µM (active) |
| Fc1ccc(C(c2ccc(F)cc2)N2CCN(C/C=C/c3ccccc3)CC2)cc1 |  | 7.76 µM (active) |
| CCO/C([O-])=N/c1c[n+](N2CCOCC2)no1 | 12.8% |  |
| CCCN(CCC)CCc1cccc2c1CC(=O)N2 | 6.32% |  |
